# Source: PMC7862700, “An all-to-all approach to the identification of sequence-specific readers for epigenetic DNA modifications on cytosine”
# Columns and labels:
# Assay in all cases: DAPPL (digital affinity profiling via proximity ligation, sequencing); 10 mM Tris-HCl pH 7.5, 50 mM NaCl, 1 mM DTT, 4% glycerol, room temperature, 30 min; GST-TFs on glutathione beads, 16-mer random dsDNA library, 0.1% formaldehyde crosslink after washing; high values mean tight binding
# [1] = molecular target: T1, FEV (Homo sapiens, UniProt Q99581 1-238); details: protein: recombinant; tags: N-terminal GST; dsDNA, one strand shown
# T1 sequence: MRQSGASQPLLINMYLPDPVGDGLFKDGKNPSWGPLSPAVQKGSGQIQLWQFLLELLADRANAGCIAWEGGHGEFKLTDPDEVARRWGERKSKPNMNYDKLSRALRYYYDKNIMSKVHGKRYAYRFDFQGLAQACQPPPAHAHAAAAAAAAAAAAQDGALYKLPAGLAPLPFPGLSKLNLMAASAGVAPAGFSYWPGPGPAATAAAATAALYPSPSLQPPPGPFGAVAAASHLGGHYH
# In short: (§1)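 Binding signal is each hexamer's read frequency for a factor divided by its frequency in the tag-only sample. The factors were GST-fused human transcription factors from yeast, captured on glutathione beads, DNA-barcoded and pooled with that sample. Pools were incubated with 200 nmole of a random double-stranded 16-mer DNA library in Tris/NaCl/DTT/glycerol buffer at room temperature for 30 min, then washed, crosslinked with 0.1% formaldehyde, proximity-ligated with BsaI/T4 ligase (1 h, 37 °C), PCR-amplified and sequenced on an Illumina NextSeq500.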
# [2] = molecular target: ETV5 (Homo sapiens, UniProt P41161 1-510); details: protein: recombinant; tags: N-terminal GST; dsDNA, one strand shown
# ETV5, sequence (P41161 whole entry): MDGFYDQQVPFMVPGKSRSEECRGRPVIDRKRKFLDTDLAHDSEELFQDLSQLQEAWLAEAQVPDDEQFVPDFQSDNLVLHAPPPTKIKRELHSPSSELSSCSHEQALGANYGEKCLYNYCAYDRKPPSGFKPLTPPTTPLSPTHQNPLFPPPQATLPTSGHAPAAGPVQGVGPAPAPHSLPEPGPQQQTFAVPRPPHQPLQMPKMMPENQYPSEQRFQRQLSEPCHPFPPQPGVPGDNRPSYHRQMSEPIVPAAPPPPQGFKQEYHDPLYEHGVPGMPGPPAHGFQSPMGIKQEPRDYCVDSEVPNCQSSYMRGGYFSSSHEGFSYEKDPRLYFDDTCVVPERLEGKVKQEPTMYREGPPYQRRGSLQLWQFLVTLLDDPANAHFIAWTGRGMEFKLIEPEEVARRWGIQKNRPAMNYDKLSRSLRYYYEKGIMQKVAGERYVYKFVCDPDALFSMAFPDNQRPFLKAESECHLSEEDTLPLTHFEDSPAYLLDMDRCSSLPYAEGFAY
# In short: as §1
# [3] = molecular target: HSF1 (Homo sapiens, UniProt Q00613 1-529); details: protein: recombinant; tags: N-terminal GST; chain copies: 3; dsDNA, one strand shown
# HSF1, sequence (Q00613 whole entry): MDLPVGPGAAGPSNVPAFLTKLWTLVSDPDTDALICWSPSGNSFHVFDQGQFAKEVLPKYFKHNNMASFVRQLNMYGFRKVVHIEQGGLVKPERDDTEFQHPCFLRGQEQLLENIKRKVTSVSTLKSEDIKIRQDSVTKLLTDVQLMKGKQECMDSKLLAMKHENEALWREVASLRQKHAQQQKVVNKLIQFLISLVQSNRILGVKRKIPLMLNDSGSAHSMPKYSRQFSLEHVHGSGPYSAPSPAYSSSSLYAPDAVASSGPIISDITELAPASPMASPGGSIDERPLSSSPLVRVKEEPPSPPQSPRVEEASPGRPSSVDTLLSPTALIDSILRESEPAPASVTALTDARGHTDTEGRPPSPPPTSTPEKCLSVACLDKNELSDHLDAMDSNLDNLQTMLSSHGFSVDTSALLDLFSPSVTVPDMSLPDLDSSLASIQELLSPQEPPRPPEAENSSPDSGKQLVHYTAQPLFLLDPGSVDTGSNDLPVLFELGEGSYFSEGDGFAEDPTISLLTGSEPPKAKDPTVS
# In short: as §1
# [4] = molecular target: T2, SPIC (Homo sapiens, UniProt Q8N5J4 1-248); details: protein: recombinant; tags: N-terminal GST; dsDNA, one strand shown
# T2 sequence: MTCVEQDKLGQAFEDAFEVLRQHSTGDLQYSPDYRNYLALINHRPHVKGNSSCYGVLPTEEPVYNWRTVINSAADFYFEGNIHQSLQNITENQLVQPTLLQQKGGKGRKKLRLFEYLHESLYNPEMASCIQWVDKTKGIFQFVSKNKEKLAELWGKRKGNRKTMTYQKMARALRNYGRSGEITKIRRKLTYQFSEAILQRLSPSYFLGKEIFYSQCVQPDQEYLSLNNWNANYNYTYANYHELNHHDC
# In short: as §1
# [5] = molecular target: ELF4 (Homo sapiens, UniProt Q99607 1-663); details: protein: recombinant; tags: N-terminal GST; dsDNA, one strand shown
# ELF4, sequence (Q99607 whole entry): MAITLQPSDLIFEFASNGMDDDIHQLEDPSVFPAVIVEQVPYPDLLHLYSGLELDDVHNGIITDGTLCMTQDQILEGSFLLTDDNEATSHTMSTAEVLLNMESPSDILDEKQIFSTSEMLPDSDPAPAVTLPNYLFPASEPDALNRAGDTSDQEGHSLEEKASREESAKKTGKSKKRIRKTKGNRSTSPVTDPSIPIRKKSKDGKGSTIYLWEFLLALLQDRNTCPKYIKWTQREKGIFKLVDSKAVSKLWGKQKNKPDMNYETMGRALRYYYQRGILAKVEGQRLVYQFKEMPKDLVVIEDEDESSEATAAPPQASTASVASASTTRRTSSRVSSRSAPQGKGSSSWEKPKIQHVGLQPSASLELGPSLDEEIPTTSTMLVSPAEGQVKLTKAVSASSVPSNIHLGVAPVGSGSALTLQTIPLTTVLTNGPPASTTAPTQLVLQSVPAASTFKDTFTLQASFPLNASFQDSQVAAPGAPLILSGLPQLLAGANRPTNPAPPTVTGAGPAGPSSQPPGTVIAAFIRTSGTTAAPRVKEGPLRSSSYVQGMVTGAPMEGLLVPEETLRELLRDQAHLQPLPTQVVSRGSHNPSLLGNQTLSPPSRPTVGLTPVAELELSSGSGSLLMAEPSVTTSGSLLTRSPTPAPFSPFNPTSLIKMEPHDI
# In short: as §1
# [6] = molecular target: T3, ELK4 (Homo sapiens, UniProt P28324-2 1-405); details: protein: recombinant; tags: N-terminal GST; dsDNA, one strand shown
# T3 sequence: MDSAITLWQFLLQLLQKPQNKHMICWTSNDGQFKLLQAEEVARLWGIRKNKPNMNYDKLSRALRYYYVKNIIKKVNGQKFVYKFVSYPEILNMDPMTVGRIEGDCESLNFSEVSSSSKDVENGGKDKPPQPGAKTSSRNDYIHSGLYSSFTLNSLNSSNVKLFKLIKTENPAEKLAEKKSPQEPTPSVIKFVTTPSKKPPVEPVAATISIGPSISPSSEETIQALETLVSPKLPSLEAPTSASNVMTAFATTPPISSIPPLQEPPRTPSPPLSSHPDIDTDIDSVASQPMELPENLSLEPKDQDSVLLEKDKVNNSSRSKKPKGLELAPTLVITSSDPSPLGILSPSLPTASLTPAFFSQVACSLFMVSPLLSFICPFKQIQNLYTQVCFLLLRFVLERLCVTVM
# In short: as §1
# [7] = molecular target: T4, ETV2 (Homo sapiens, UniProt O00321 1-342); details: protein: recombinant; tags: N-terminal GST; dsDNA, one strand shown
# T4 sequence: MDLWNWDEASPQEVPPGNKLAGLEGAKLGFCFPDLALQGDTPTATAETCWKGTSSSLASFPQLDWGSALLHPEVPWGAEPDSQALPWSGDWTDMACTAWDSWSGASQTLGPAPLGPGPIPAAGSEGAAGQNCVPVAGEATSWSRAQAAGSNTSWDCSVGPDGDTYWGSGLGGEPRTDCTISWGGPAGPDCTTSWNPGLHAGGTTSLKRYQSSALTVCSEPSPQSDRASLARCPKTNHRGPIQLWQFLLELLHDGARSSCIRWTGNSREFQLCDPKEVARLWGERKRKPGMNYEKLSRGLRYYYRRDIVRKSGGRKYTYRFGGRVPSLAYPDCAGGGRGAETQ
# In short: as §1
# [8] = molecular target: T5, ELF3 (Homo sapiens, UniProt P78545 1-371); details: protein: recombinant; tags: N-terminal GST; dsDNA, one strand shown
# T5 sequence: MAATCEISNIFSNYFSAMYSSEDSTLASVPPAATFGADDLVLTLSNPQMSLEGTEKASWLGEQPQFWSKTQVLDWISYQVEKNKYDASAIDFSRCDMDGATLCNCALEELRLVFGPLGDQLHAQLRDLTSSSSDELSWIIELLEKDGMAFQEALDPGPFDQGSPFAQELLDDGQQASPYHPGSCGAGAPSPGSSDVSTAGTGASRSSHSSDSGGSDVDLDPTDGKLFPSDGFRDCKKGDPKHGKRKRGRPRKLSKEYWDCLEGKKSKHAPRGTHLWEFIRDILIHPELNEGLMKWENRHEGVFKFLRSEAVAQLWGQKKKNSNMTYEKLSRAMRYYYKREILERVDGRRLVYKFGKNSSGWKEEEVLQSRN
# In short: as §1
# [9] = molecular target: CRX (Homo sapiens, UniProt O43186 1-299); details: protein: recombinant; tags: N-terminal GST; dsDNA, one strand shown
# CRX, sequence (O43186 whole entry): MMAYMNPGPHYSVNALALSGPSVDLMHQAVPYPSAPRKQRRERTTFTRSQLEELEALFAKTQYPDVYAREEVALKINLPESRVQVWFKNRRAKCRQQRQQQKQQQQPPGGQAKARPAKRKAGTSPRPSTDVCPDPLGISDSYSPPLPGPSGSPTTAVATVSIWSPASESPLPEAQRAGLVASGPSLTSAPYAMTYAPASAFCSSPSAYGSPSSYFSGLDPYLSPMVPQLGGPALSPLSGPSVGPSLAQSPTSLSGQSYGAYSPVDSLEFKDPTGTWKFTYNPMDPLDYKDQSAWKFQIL
# In short: as §1
# [10] = molecular target: ETV1 (Homo sapiens, UniProt P50549 1-477); details: protein: recombinant; tags: N-terminal GST; dsDNA, one strand shown
# ETV1, sequence (P50549 whole entry): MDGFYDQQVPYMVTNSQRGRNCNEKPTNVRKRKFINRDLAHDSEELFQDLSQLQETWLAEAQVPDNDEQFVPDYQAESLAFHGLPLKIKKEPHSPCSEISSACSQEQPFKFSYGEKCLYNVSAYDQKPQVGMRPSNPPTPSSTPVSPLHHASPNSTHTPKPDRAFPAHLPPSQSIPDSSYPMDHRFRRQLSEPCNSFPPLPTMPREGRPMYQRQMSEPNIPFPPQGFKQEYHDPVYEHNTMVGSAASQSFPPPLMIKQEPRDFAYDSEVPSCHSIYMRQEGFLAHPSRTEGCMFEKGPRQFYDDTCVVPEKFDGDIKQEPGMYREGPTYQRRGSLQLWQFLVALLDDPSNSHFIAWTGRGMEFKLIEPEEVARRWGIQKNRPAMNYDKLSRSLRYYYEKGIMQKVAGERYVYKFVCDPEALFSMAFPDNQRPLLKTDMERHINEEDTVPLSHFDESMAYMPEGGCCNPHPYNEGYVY
# In short: as §1
# [11] = molecular target: T6, ERF (Homo sapiens, UniProt P50548 1-548); details: protein: recombinant; tags: N-terminal GST; dsDNA, one strand shown
# T6 sequence: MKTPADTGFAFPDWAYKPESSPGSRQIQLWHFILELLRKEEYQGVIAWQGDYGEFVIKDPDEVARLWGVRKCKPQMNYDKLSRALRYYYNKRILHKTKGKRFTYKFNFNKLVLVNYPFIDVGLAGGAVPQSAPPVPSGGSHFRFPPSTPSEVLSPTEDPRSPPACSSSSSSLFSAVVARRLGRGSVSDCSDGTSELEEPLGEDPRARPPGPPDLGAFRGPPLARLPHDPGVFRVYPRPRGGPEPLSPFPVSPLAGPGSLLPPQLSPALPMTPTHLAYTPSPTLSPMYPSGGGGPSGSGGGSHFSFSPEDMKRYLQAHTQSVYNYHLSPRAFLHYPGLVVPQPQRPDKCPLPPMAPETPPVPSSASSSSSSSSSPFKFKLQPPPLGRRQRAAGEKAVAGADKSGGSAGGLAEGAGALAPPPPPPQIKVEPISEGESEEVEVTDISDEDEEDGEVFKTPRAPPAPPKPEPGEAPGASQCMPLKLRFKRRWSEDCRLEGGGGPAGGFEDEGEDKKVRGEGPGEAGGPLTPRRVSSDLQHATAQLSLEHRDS
# In short: as §1
# [12] = molecular target: T7, ETV3L (Homo sapiens, UniProt Q6ZN32 1-361); details: protein: recombinant; tags: N-terminal GST; dsDNA, one strand shown
# T7 sequence: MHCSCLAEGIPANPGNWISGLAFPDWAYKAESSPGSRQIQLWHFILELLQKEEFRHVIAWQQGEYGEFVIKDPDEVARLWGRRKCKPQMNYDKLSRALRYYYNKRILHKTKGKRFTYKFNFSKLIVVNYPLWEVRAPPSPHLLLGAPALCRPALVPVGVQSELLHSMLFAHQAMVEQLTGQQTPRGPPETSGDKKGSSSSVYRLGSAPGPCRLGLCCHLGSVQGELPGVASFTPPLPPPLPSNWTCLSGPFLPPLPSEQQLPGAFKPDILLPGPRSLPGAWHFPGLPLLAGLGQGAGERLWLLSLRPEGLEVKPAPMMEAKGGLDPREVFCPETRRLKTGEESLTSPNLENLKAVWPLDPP
# In short: as §1
# [13] = molecular target: T8, ETS2 (Homo sapiens, UniProt P15036 1-469); details: protein: recombinant; tags: N-terminal GST; dsDNA, one strand shown
# T8 sequence: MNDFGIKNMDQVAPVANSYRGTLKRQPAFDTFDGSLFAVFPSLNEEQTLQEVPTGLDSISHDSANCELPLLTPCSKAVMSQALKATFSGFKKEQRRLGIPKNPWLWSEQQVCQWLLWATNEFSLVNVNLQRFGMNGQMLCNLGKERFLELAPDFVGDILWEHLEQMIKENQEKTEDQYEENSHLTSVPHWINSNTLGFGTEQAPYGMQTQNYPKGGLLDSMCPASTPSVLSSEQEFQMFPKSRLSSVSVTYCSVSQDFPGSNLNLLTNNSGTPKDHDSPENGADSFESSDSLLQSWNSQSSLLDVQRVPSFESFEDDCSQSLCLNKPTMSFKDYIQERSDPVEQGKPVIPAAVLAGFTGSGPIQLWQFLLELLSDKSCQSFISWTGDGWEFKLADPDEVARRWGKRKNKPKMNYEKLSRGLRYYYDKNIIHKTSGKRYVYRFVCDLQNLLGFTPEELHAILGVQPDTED
# In short: as §1
# [14] = molecular target: T9, SPDEF (Homo sapiens, UniProt O95238 1-335); details: protein: recombinant; tags: N-terminal GST; dsDNA, one strand shown
# T9 sequence: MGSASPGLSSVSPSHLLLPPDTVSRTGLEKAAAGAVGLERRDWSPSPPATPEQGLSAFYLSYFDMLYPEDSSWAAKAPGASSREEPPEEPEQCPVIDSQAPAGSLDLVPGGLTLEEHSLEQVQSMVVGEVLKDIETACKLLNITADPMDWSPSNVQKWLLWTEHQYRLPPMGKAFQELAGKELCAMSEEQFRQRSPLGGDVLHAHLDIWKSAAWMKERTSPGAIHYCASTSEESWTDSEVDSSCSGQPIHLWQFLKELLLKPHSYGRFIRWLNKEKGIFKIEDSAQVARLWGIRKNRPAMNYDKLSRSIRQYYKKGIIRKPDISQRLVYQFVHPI
# In short: as §1
# [15] = molecular target: T10, ETV7 (Homo sapiens, UniProt Q9Y603 1-341); details: protein: recombinant; tags: N-terminal GST; dsDNA, one strand shown
# T10 sequence: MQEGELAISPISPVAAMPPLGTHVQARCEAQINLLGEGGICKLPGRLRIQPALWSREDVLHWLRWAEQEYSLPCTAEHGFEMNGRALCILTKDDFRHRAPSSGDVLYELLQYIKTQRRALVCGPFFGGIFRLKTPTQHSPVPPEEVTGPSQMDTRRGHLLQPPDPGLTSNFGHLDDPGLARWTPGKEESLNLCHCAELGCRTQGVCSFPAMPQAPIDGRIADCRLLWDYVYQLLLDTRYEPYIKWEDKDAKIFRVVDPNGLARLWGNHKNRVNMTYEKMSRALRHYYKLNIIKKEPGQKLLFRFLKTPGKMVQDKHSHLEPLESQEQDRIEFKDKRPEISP
# In short: as §1
# [16] = molecular target: T11, ELF5 (Homo sapiens, UniProt Q9UKW6-2 1-255); details: protein: recombinant; tags: N-terminal GST; dsDNA, one strand shown
# T11 sequence: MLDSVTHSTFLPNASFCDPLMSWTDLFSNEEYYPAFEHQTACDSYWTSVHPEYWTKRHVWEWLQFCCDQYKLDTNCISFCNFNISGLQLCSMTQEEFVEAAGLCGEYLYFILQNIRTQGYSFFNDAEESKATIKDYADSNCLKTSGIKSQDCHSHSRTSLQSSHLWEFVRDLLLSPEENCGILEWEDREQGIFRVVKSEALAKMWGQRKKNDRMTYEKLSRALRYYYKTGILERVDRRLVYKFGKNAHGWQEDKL
# In short: as §1
# [17] = molecular target: T12, ETV3 (Homo sapiens, UniProt P41162-2 1-143); details: protein: recombinant; tags: N-terminal GST; dsDNA, one strand shown
# T12 sequence: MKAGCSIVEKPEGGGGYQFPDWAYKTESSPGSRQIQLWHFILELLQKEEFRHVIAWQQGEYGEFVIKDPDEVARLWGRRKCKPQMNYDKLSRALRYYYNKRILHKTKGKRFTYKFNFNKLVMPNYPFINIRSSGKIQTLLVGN
# In short: as §1
# [18] = molecular target: ETV6 (Homo sapiens, UniProt P41212 1-452); details: protein: recombinant; tags: N-terminal GST; dsDNA, one strand shown
# ETV6, sequence (P41212 whole entry): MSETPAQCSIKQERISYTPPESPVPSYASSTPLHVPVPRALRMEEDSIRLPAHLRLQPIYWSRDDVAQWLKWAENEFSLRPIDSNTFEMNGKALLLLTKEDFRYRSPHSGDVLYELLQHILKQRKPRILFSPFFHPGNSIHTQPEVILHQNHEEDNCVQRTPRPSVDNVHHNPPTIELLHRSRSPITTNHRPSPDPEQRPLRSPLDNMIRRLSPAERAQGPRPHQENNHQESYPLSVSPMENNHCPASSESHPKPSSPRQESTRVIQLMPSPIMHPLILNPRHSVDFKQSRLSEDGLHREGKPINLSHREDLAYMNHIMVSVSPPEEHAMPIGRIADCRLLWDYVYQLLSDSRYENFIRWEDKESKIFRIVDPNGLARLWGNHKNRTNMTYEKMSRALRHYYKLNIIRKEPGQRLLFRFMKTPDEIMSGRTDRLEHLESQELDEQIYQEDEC
# In short: as §1
sequence,measurement,setting,value
GTTCCT,binding signal,[1],"1.75 fold enrichment (6-mer frequency, TF over GST control)"
same,binding signal,[2],"1.91 fold enrichment (6-mer frequency, TF over GST control)"
same,binding signal,[3],"1.43 fold enrichment (6-mer frequency, TF over GST control)"
same,binding signal,[4],"1.96 fold enrichment (6-mer frequency, TF over GST control)"
same,binding signal,[5],"1.6 fold enrichment (6-mer frequency, TF over GST control)"
same,binding signal,[6],"1.48 fold enrichment (6-mer frequency, TF over GST control)"
same,binding signal,[7],"1.65 fold enrichment (6-mer frequency, TF over GST control)"
same,binding signal,[8],"1.6 fold enrichment (6-mer frequency, TF over GST control)"
same,binding signal,[9],"1.07 fold enrichment (6-mer frequency, TF over GST control)"
same,binding signal,[10],"1.79 fold enrichment (6-mer frequency, TF over GST control)"
same,binding signal,[11],"1.49 fold enrichment (6-mer frequency, TF over GST control)"
same,binding signal,[12],"1.71 fold enrichment (6-mer frequency, TF over GST control)"
same,binding signal,[13],"1.75 fold enrichment (6-mer frequency, TF over GST control)"
same,binding signal,[14],"1.74 fold enrichment (6-mer frequency, TF over GST control)"
same,binding signal,[15],"1.67 fold enrichment (6-mer frequency, TF over GST control)"
same,binding signal,[16],"2.54 fold enrichment (6-mer frequency, TF over GST control)"
same,binding signal,[17],"1.88 fold enrichment (6-mer frequency, TF over GST control)"
same,binding signal,[18],"1.82 fold enrichment (6-mer frequency, TF over GST control)"
